Assay results reported in PubChem BioAssay (NCATS).
Several values for one entry are separate records, joined by “and”; a condition that tells them apart may be missing. Equal entries are not always repeated. Records with an inconclusive call do not appear. Activity calls are given as the source filed them. Calls follow the shape of the dose curve; as a rule, active = well fitted curve in the direction sought with a large enough effect; inconclusive = small, poorly fitted or top-dose-only effect, or another doubt; inactive = no such curve, though single readings can be large; an effect the other way counts as inactive or inconclusive.

Experiments:
HACAT [1] = assay: qHTS assay to identify novel small-molecules to repurpose for Merkel cell carcinoma treatment (AID 1296009); conditions: MCC and control cell lines, CellTiter-Glo viability, 72 h; series mostly up to 44.8 µM; also: nearly all actives have a fitted effect of over 60% in size
Procedure, shortened: (§1)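 72 hr, 37 degree celsius; NPC 8-pt / MIPE 11-pt dose response; compound pinned in DMSO; CellTiter-Glo, 10 min RT, luminescence; normalized to no-cell and DMSO controls.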

MCC-13 = assay: as above; conditions: MCC and control cell lines, CellTiter-Glo viability, 72 h; series mostly up to 46 µM
Procedure, shortened: as §1

MKL-1 = assay: as above; conditions: MCC and control cell lines, CellTiter-Glo viability, 72 h; series mostly up to 46 µM
Procedure, shortened: as §1

MKL-2 = assay: as above; conditions: MCC and control cell lines, CellTiter-Glo viability, 72 h; series mostly up to 46 µM
Procedure, shortened: as §1

NIH3T3 [2] = assay: as above; conditions: MCC and control cell lines, CellTiter-Glo viability, 72 h; at 44.8 µM (top of the series) unless noted
Procedure, shortened: as §1

UISO = assay: as above; conditions: MCC and control cell lines, CellTiter-Glo viability, 72 h; series mostly up to 46 µM
Procedure, shortened: as §1

WaGa = assay: as above; conditions: MCC and control cell lines, CellTiter-Glo viability, 72 h; series mostly up to 46 µM
Procedure, shortened: as §1

HaCat [3] = assay: Cytotoxic Profiling of Annotated Libraries Using Quantitative High-Throughput Screening (AID 1296008); conditions: Five cell lines viability, CellTiter-Glo ATP luminescence, 48-72 h; max response: hits give low values; also: nearly all actives have a fitted effect of over 60% in size
Procedure, shortened: (§2)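 Cytotoxicity was measured as CellTiter-Glo ATP luminescence, read after 10 min at room temperature. Compound treatment of the cells lasted 48 or 72 hr at 37 degrees Celsius in a qHTS format.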

KB-3-1 = assay: as above; conditions: Five cell lines viability, CellTiter-Glo ATP luminescence, 48-72 h; max response: hits give low values
Procedure, shortened: as §2

NIH3T3 [4] = assay: as above; conditions: Five cell lines viability, CellTiter-Glo ATP luminescence, 48-72 h; max response: hits give low values
Procedure, shortened: as §2

MCC-26 = assay: qHTS assay to identify novel small-molecules to repurpose for Merkel cell carcinoma treatment (AID 1296009); conditions: MCC and control cell lines, CellTiter-Glo viability, 72 h; series mostly up to 46 µM; also: nearly all actives have a fitted effect of over 60% in size
Procedure, shortened: as §1

CASKI = assay: Primary qHTS to identify gynecologic anti-cancer compounds using libraries of approved drugs and bioactive compounds (AID 1345084); conditions: Gynecologic cancer cell panel viability, ATPlite luminescence, 48 h; series mostly up to 57.5 µM; also: nearly all actives have a fitted effect of over 55% in size
Procedure, shortened: (§3)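 ATP-based viability (ATPlite), 1,000 cells/well, 16 h pre-incubation, 48 h compound at 37 C, 5% CO2, 15 min RT before read.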

Es-2 = assay: as above; conditions: Gynecologic cancer cell panel viability, ATPlite luminescence, 48 h; series mostly up to 57.5 µM
Procedure, shortened: as §3

HeLa = assay: as above; conditions: Gynecologic cancer cell panel viability, ATPlite luminescence, 48 h; series mostly up to 57.5 µM
Procedure, shortened: as §3

Hek293T = assay: as above; conditions: Gynecologic cancer cell panel viability, ATPlite luminescence, 48 h, control line for the selectivity index; series mostly up to 57.5 µM
Procedure, shortened: as §3

JEG-3 = assay: as above; conditions: Gynecologic cancer cell panel viability, ATPlite luminescence, 48 h; series mostly up to 57.5 µM
Procedure, shortened: as §3

C33A = assay: as above; conditions: Gynecologic cancer cell panel viability, ATPlite luminescence, 48 h; series mostly up to 57.5 µM
Procedure, shortened: as §3

CAOV3 = assay: as above; conditions: Gynecologic cancer cell panel viability, ATPlite luminescence, 48 h; series mostly up to 57.5 µM
Procedure, shortened: as §3
% is scaled to controls: 0 for no effect and ±100 for the full control effect; potency is read from the fitted curve at half-maximal effect.

Nc1ccc(S(=O)(=O)Nc2ncccn2)cc1
inactive: Potency (HACAT [1]) | Potency (MCC-13) | Potency (MKL-1) | Potency (MKL-2) | outcome (NIH3T3 [2]) | Potency (UISO) | Potency (WaGa)

O=C(NCCCNc1nc(Nc2cccc(NC(=O)N3CCCC3)c2)ncc1I)c1cccs1
inactive: Potency (MKL-2)
active: Potency (HaCat [3]) 18.7 µM | Potency (KB-3-1) 13.2 µM | Potency (NIH3T3 [4]) 2.09 µM | Potency (MCC-13) 9.35 µM | Potency (UISO) 16.6 µM | Potency (WaGa) 9.35 µM

COC(=O)C1=C(C)NC(C)=C(C(=O)OCCN2CCN(C(c3ccccc3)c3ccccc3)CC2)C1c1cccc([N+](=O)[O-])c1 (stereo unspecified)
inactive: max response (KB-3-1) -4.82% | Potency (MCC-26) | Potency (CASKI) | Potency (Es-2) | Potency (HeLa) | Potency (Hek293T) | Potency (JEG-3)

CC(C)(C)c1cnc(CSc2cnc(NC(=O)C3CCNCC3)s2)o1
active: Potency (HaCat [3]) 1.32 µM | Potency (KB-3-1) 0.332 µM | Potency (NIH3T3 [4]) 3.32 µM | Potency (UISO) 0.743 µM

CNc1nccc(-c2cccnc2Oc2cc(C(=O)Nc3cccc(C(F)(F)F)c3)ccc2C)n1
active: Potency (NIH3T3 [4]) 18.4 µM
inactive: outcome (KB-3-1) | Potency (MKL-1) | Potency (MKL-2) | Potency (UISO) | Potency (WaGa) | Potency (C33A) | Potency (Hek293T) | Potency (JEG-3)

CN(C)Cc1c(C(=O)NCCOc2ccc(C(=O)NO)cc2)oc2ccccc12
active: Potency (HaCat [3]) 4.11 µM | Potency (KB-3-1) 1.48 µM and 1.3 µM | Potency (NIH3T3 [4]) 3.72 µM and 3.26 µM | Potency (MCC-13) 8.33 µM | Potency (MCC-26) 7.43 µM | Potency (MKL-2) 0.662 µM | Potency (WaGa) 0.332 µM | Potency (C33A) 4.47 µM | Potency (CASKI) 3.98 µM | Potency (Es-2) 5.01 µM | Potency (HeLa) 2.82 µM | Potency (Hek293T) 2.82 µM | Potency (JEG-3) 3.55 µM

CC[C@H](CO)Nc1nc(NCc2ccccc2)c2ncn(C(C)C)c2n1
inactive: max response (NIH3T3 [4]) -26.8% | Potency (MCC-13) | Potency (MKL-1) | Potency (MKL-2) | Potency (WaGa)

CC(C)[C@H](C(=O)Nc1ccc(C(=O)NO)cc1)c1ccccc1
active: Potency (HaCat [3]) 5.9 µM | Potency (KB-3-1) 2.35 µM | Potency (MCC-13) 5.26 µM | Potency (MKL-1) 0.935 µM | Potency (MKL-2) 0.833 µM | Potency (UISO) 3.32 µM | Potency (WaGa) 0.662 µM

Cc1ccc(C(=O)Nc2ccc(CN3CCN(C)CC3)c(C(F)(F)F)c2)cc1C#Cc1cnc2cccnn12
active: Potency (C33A) 25.1 µM | Potency (CASKI) 14.1 µM | Potency (Es-2) 8.91 µM | Potency (HeLa) 11.2 µM

CC1(C)O[C@@H]2C[C@@H]3[C@H]4C[C@@H](F)C5=CC(=O)C=C[C@]5(C)[C@@]4(F)[C@@H](O)C[C@]3(C)[C@]2(C(=O)CO)O1
inactive: max response (HaCat [3]) -6.44% | outcome (KB-3-1) | max response (NIH3T3 [4]) -12.4% | Potency (MCC-13) | Potency (MKL-1) | Potency (MKL-2) | Potency (UISO) | Potency (WaGa)

CC(C)(C)NC(=O)[C@H]1CN(Cc2cccnc2)CCN1C[C@@H](O)C[C@@H](Cc1ccccc1)C(=O)N[C@H]1c2ccccc2C[C@H]1O
inactive: max response (KB-3-1) -44.5% | Potency (MCC-13) | Potency (MCC-26) | Potency (MKL-1) | Potency (UISO) | Potency (WaGa)

C=CC(=O)N1CCC[C@@H](n2nc(-c3ccc(Oc4ccccc4)cc3)c3c(N)ncnc32)C1
active: Potency (HaCat [3]) 1.32 µM | Potency (HACAT [1]) 1.3 µM
inactive: max response (KB-3-1) -15.2% and 0.931% | Potency (MCC-13) | Potency (MKL-1) | Potency (UISO) | Potency (C33A) | Potency (CASKI) | Potency (Es-2) | Potency (HeLa) | Potency (Hek293T) | Potency (JEG-3)

CC(C)(O)CCc1ccc(OCc2cc(-c3cccc(OC(F)F)c3)c3ncccc3c2)cc1
inactive: outcome (HaCat [3]) | max response (NIH3T3 [4]) 4.85% | Potency (HACAT [1]) | Potency (MCC-13) | Potency (MCC-26) | Potency (MKL-1) | Potency (MKL-2) | Potency (UISO) | Potency (WaGa) | Potency (C33A) | Potency (CAOV3) | Potency (CASKI) | Potency (Es-2) | Potency (HeLa) | Potency (Hek293T)

CCS(=O)(=O)c1cccc(-c2cc(C(=O)NC3CCN(C)CC3)c(C)c3[nH]c4ncc(C)cc4c23)c1
active: Potency (HaCat [3]) 4.18 µM and 1.61 µM | Potency (KB-3-1) 1.18 µM and 904 nM | Potency (NIH3T3 [4]) 10.5 µM and 5.7 µM | Potency (MCC-26) 4.69 µM | Potency (MKL-1) 0.132 µM | Potency (MKL-2) 8.33 µM | Potency (UISO) 2.35 µM | Potency (CASKI) 2.82 µM | Potency (Es-2) 12.6 µM | Potency (HeLa) 1.58 µM | Potency (Hek293T) 12.6 µM | Potency (JEG-3) 8.91 µM
